# Measurements reported in the supplement of paper PMC11732987, “Enantioselective OTUD7B fragment discovery through chemoproteomics screening and high-throughput optimisation” (Communications Chemistry, 2025).
# Unmarked numbers belong to inactive results.
# How the values were obtained:
# Test in all cases: log2 ratio of Biotin-Ahx-Ub-VS probe labelling (fragment/DMSO); higher = less target engagement (more negative = stronger competition), active = hit call of the paper (q ≤ 0.05, log2 ratio ≤ -1)
# Settings in all cases: compound concentration: 200 uM; treatment time: 3 h
# [1] = biological target: T1, USP19 (UniProt O94966)
# T1 sequence (whole entry): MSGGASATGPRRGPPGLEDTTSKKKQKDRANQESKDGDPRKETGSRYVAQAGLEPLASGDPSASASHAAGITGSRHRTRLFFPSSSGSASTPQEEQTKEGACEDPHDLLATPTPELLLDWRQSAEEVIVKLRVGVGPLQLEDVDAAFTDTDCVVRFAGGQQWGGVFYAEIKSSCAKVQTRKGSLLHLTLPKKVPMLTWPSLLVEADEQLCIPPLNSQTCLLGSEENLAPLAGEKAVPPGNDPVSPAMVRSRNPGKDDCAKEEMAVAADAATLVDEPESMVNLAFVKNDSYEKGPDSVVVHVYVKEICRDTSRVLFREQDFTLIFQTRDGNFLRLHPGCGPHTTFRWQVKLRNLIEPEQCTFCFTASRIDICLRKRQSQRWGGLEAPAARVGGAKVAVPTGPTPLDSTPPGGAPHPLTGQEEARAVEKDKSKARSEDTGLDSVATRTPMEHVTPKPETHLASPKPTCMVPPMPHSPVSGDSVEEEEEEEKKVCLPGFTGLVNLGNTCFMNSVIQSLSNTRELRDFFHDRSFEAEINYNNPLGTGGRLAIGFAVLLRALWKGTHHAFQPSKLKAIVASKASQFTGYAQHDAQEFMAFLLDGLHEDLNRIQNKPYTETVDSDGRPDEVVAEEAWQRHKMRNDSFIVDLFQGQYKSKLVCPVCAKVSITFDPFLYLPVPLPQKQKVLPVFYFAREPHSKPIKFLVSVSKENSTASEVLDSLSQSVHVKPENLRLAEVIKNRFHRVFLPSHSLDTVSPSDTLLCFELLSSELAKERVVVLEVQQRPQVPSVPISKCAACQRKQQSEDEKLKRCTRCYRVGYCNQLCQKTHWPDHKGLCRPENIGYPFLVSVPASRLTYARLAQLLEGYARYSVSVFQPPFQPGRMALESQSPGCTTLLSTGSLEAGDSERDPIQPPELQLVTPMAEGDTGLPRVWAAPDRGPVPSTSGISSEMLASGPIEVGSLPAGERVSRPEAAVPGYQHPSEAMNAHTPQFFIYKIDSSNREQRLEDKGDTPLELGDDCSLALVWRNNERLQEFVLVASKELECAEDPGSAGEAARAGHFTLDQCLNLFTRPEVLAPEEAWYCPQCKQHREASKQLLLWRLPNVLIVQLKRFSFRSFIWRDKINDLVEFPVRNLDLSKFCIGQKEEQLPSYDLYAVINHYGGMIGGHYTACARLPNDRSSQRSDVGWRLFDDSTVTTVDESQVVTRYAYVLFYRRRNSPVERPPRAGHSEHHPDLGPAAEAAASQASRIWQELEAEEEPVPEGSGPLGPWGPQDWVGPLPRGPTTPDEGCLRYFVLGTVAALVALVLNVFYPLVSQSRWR
# Outline: (§1)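 Average log2 ratios of fragment over vehicle were obtained by unpaired t-test from global-median-normalised Spectronaut label-free quantities. Proteins with ≥2 unique peptides were included. HEK293T lysate (495 µg per sample) was treated in triplicate with fragment at 200 µM or vehicle for 3 h, then with Biotin-Ahx-Ub-VS at 0.5 µM final for 1 h, and labelled DUBs were NeutrAvidin-enriched and run by diaPASEF LC-MS/MS.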
# [2] = biological target: T2, USP22 (UniProt Q9UPT9)
# T2 sequence (whole entry): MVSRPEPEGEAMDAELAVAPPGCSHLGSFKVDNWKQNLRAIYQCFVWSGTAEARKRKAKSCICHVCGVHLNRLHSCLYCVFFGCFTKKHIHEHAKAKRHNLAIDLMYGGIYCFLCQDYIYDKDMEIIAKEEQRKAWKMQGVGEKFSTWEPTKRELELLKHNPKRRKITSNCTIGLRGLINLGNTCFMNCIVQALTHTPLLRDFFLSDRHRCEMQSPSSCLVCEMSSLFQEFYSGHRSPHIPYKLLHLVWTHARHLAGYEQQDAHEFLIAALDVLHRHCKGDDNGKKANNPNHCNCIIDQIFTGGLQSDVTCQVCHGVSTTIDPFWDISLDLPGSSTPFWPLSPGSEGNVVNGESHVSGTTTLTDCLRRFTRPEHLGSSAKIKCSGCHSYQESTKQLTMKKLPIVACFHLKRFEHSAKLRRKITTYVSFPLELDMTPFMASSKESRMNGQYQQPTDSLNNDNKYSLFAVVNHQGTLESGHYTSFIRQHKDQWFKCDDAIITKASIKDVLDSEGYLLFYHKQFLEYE
# Outline: as §1
# [3] = biological target: USP24 (UniProt Q9UPU5)
# Chain of USP24 (Q9UPU5 whole entry): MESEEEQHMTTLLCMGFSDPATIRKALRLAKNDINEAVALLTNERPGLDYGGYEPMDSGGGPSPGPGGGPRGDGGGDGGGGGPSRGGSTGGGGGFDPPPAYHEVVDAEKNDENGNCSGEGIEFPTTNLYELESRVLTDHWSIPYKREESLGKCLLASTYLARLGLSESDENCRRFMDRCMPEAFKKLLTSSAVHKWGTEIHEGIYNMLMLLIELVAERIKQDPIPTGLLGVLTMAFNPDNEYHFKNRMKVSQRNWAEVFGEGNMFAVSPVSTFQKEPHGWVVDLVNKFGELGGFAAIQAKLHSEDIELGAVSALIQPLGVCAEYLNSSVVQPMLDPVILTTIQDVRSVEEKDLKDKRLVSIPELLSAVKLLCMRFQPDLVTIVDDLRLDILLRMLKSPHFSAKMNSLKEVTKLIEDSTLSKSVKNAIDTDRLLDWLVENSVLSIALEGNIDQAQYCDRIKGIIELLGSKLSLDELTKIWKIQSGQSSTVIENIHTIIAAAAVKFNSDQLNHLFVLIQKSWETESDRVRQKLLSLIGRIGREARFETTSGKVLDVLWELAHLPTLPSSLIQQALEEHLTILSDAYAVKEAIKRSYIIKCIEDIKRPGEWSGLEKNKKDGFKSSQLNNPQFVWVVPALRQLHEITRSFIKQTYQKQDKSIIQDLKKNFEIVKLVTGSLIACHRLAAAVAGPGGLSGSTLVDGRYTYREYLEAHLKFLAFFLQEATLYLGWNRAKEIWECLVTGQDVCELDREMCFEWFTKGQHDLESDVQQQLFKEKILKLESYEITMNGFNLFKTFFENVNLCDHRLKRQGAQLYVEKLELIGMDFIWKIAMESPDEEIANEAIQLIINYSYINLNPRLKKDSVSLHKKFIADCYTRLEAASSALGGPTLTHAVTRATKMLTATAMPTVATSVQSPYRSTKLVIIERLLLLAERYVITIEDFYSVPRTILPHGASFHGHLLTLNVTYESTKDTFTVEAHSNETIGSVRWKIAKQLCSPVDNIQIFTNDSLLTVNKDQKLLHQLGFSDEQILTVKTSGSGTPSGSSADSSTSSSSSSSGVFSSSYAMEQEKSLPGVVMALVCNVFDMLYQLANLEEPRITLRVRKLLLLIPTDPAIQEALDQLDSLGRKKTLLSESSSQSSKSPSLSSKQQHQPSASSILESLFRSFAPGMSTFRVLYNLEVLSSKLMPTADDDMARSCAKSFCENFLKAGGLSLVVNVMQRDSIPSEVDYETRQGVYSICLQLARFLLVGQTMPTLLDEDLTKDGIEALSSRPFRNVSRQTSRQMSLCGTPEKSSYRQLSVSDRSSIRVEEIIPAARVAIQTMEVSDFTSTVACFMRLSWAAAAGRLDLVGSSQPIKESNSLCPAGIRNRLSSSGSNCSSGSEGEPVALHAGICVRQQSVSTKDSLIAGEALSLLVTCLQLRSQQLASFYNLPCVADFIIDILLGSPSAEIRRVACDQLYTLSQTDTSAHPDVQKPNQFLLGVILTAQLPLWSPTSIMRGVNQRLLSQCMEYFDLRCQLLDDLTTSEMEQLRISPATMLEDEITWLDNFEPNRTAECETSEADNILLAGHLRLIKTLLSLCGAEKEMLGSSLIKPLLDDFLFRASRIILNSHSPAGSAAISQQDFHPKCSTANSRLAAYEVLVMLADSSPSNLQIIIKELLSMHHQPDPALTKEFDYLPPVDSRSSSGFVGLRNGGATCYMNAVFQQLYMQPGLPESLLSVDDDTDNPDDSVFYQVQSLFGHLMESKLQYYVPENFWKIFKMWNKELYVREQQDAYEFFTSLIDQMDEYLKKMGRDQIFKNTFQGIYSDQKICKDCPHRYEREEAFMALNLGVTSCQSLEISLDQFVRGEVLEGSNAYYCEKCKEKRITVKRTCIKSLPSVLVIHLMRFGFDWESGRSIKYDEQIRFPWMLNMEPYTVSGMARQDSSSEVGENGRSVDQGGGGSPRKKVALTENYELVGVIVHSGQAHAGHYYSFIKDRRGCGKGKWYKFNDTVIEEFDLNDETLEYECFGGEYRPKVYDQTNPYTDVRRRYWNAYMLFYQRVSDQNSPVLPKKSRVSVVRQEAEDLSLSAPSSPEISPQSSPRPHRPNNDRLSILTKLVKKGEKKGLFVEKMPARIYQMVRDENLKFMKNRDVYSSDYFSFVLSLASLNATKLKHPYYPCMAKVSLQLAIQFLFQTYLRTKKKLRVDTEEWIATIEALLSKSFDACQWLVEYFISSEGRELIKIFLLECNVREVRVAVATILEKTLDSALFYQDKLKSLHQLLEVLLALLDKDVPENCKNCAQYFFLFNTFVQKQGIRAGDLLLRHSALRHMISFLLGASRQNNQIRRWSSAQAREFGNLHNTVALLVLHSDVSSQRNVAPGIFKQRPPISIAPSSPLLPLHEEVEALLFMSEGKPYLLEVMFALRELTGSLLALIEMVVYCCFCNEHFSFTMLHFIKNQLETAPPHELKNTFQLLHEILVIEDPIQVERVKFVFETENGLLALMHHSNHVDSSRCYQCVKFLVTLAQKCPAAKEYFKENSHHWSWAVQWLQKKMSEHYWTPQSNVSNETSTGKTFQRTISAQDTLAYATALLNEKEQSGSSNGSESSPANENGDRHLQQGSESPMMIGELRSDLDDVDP
# Outline: as §1
# [4] = biological target: T3, USP25 (UniProt Q9UHP3)
# T3 sequence (whole entry): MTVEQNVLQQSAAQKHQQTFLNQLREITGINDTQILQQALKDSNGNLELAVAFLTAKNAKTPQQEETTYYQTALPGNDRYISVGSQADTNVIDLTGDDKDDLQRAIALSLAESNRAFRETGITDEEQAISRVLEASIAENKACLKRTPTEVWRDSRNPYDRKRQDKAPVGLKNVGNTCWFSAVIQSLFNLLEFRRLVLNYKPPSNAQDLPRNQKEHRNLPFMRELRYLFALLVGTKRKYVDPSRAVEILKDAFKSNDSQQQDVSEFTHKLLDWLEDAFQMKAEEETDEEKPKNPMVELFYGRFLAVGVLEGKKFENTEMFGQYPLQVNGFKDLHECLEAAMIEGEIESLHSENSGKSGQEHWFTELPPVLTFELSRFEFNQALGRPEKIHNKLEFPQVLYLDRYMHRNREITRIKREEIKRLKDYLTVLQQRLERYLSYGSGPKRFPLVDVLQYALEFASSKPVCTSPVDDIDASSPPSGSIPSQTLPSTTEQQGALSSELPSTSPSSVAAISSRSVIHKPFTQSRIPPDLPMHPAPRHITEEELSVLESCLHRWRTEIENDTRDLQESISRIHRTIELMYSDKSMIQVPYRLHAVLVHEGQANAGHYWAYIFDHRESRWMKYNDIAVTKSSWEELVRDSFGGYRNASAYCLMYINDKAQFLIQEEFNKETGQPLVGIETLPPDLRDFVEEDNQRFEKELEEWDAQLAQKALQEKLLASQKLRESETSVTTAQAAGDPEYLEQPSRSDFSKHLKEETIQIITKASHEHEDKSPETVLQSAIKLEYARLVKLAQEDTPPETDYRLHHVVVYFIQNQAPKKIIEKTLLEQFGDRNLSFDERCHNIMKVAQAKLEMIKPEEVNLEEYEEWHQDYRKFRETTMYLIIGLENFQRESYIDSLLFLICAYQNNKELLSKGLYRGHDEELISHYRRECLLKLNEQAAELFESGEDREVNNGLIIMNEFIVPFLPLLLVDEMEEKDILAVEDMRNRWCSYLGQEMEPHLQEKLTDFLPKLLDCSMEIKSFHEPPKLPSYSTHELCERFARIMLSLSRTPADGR
# Outline: as §1
# [5] = biological target: T4, USP28 (UniProt Q96RU2)
# T4 sequence (whole entry): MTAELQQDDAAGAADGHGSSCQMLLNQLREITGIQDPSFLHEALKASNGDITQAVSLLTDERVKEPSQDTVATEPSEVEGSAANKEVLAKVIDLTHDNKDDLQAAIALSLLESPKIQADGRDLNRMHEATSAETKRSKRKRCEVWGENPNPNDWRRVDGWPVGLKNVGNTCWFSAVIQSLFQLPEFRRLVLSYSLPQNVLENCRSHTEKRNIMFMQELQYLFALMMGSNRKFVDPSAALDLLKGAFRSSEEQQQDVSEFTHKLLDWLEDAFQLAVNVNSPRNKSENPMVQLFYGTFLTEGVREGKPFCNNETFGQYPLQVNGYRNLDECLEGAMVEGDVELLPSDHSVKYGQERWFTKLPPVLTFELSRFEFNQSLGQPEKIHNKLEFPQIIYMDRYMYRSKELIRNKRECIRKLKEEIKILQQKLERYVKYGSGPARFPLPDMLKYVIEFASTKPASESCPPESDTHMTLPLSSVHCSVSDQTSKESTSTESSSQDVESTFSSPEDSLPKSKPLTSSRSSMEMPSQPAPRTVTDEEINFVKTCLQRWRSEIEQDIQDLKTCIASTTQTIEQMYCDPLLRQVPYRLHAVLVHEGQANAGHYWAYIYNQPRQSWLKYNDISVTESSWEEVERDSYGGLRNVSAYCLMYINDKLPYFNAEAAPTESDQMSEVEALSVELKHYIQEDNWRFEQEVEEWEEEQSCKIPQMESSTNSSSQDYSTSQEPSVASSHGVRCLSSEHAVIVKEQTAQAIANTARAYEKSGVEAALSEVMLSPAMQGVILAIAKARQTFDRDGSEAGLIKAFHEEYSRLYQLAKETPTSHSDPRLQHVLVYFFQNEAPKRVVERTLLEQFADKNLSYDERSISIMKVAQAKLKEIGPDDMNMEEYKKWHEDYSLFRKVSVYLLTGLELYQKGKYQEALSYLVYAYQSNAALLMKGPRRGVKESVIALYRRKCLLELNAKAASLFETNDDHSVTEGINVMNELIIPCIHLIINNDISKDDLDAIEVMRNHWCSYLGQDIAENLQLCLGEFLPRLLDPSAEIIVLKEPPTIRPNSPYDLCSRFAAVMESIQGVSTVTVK
# Outline: as §1
structure (smiles),measurement,setting,value
O=C(CCl)Nc1nc(-c2cccs2)cs1,log2 ratio of Biotin-Ahx-Ub-VS probe labelling,[1],-0.517
same,log2 ratio of Biotin-Ahx-Ub-VS probe labelling,[2],-0.167
same,log2 ratio of Biotin-Ahx-Ub-VS probe labelling,[3],-1.48 (active)
same,log2 ratio of Biotin-Ahx-Ub-VS probe labelling,[4],-0.387
same,log2 ratio of Biotin-Ahx-Ub-VS probe labelling,[5],-0.678
